Source: PubChem BioAssay (EPA / NIEHS)
Inconclusive results are not listed. Active and inactive are the calls of the source. The calls were made as follows, unless noted: active = hit-call score of the fitted dose curve at least 0.9, where 1 is the maximum; inconclusive = response in the unintended direction; inactive = score below 0.9.

Legend:
[1] = Tanguay_ZF_120hpf_CIRC_legacy: (Legacy) Oregon State University Tanguay Lab 120 Hour Post-fertilization zebrafish Assay for Circulatory Malformation (AID 2283651)
Method in brief: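 Binary circulatory malformation call at 120 hpf by brightfield imaging of zebrafish larvae; chorion removed at 4 hpf, static exposure from 6 hpf in sealed dark plates at 28C, final DMSO 0.64%; non-mortality endpoints skipped if embryo died.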

[2] = Tanguay_ZF_120hpf_TRUN_legacy: (Legacy) Oregon State University Tanguay Lab 120 Hour Post-fertilization zebrafish Assay for Truncated Body (AID 2283655)
Method in brief: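 Tropical 5D wild-type embryos, dechorionated with pronase at 4 hpf, were placed singly in wells at 6 hpf and statically exposed at 28C until 120 hpf, final DMSO 0.64%. Truncated body was scored present/absent by brightfield microscopy.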

[3] = Tanguay_ZF_120hpf_NC_legacy: (Legacy) Oregon State University Tanguay Lab 120 Hour Post-fertilization zebrafish Assay for Notochord and Tail Malformation (AID 2283656)
Method in brief: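 Binary scoring of notochord distortion by brightfield microscopy; embryos dying were not scored. Wild-type Tropical 5D embryos, chorion removed, exposed singly and statically from 6 to 120 hpf, 28C, sealed, 0.64% DMSO.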

[4] = tested on: Thyroperoxidase (TPO), gene 54314; experiment: CCTE_Simmons_AUR_rTPO: CCTE's Amplex UltraRed Assay for Thyroperoxidase (TPO) Inhibition, Simmons Lab (AID 2283662);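 as to AC50: potency for loss of signal meaning inhibition of peroxidase activity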
Method in brief: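 Cell-free peroxidase activity assay using rat thyroid gland microsomes with excess H2O2 (300 uM) and 25 uM Amplex UltraRed. Compounds tested from 5 nM to 87.5 uM; fluorescence measured after 30 min at 37C, analysed relative to DMSO baseline.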

[5] = CCTE_Simmons_CellTiterGLO_HEK293T: Viability Assessment in CCTE's Assays for Thyroperoxidase (TPO) Inhibition, Simmons Lab (AID 2283665);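 as to AC50: cells exposed to compound for 24 h before readout; actives reduce ATP signal below DMSO vehicle meaning cytotoxicity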
Method in brief: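 Luciferase-coupled ATP content after 24 h exposure gives viability; 8-point series from 5 nM to 87.5 uM final in 0.5% DMSO. Human HEK293T cells, 1% FBS medium, three biological replicates, dichlone positive control.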

[6] = CCTE_Padilla_ZF_144hpf_TERATOSCORE: (Legacy) CCTE's 144 Hour Post-fertilization zebrafish Assay Teratoscore, Padilla Lab (AID 2283679; active = hit-call score of the fitted dose curve at least 0.9, where 1 is the maximum; inactive = score below 0.9;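 as to AC50: zebrafish embryos with chorions exposed by immersion from 6-8 hpf to 5 dpf with daily renewal; teratogenicity score from eye scoring of death hatching and malformations at 144 hpf; higher score means more developmental defects relative to DMSO baseline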)
Method in brief: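 Larvae scored by eye at 144 hpf for death, hatching and malformations after a day in clean Hanks'. Before that, daily-renewed exposure at 80 uM (0.4% DMSO, 26C) from roughly 6-8 hpf through 5 dpf, 4 embryos per chemical.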

[7] = STM_H9_OrnithineISnorm_perc: Stemina devTOX quickPredict H9 human embryonic stem cell (hESC)-based Assay for Ornithine (ORN) Metabolite Biomarker, Normalized (AID 2283712; active = hit-call score of the fitted dose curve at least 0.9, where 1 is the maximum; inactive = score below 0.9;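 also: ornithine released into spent medium during last day measured by mass spectrometry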)
Method in brief: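 Ornithine in spent medium from the last 24 h of a 72 h exposure, deproteinised and quantified by UPLC-HRMS against an isotope-labelled internal standard, expressed relative to 0.1% DMSO. Pluripotent H9 cells; compound refreshed every 24 h.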

[8] = STM_H9_CystineISnorm_perc: Stemina devTOX quickPredict H9 human embryonic stem cell (hESC)-based Assay for Cystine (CYSS) Metabolite Biomarker, Normalized (AID 2283713; active = hit-call score of the fitted dose curve at least 0.9, where 1 is the maximum; inactive = score below 0.9)
Method in brief: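 Cystine in spent media from the last 24 h of a 72 h H9 hESC exposure (daily re-dosing), measured by UPLC-HRMS. Values normalized to isotopic internal standard, then to 0.1% DMSO; viability via CellTiter-Fluor.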

[9] = STM_H9_OrnCyssISnorm_ratio: Stemina devTOX quickPredict H9 human embryonic stem cell (hESC)-based Assay for Ornithine (ORN):Cystine (CYSS) Ratio (AID 2283714)
Method in brief: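 H9 hESC, 72h, q24h re-dose; last-day media → acetonitrile deproteinization → UPLC-HRMS. ORN:CYSS ratio from isotope-normalized EIC areas, vs 0.1% DMSO; MTX references on each plate.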

[10] = CEETOX_H295R_MTT_cell_viability: Viability Assessment in the CeeTox HT-H295R MTT Assay (AID 2283718; active = hit-call score of the fitted dose curve at least 0.9, where 1 is the maximum; inactive = score below 0.9;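 as to AC50: curve fitted both ways so AC50 may mark viability loss or gain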)
Method in brief: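 H295R cells prestimulated 48 h with 10 uM forskolin, then exposed 48 h to test chemical (0.1% DMSO final). Viability by MTT (0.5 mg/ml, 4 h, 37 C), absorbance 570/650 nm; percent change versus DMSO, bidirectional fit.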

[11] = Tanguay_ZF_120hpf_ActivityScore_legacy: (Legacy) Oregon State University Tanguay Lab 120 Hour Post-fertilization zebrafish Assay Score for Activity (AID 2283742)
Method in brief: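 In this whole-embryo screen, dechorionated zebrafish were exposed from 6 hpf until 120 hpf at 28C under a 0.64% DMSO vehicle. Developmental malformations and death were recorded by brightfield microscopy as binary endpoints.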

[12] = Tanguay_ZF_120hpf_TR_legacy: (Legacy) Oregon State University Tanguay Lab 120 Hour Post-fertilization zebrafish Assay for Touch Response (AID 2283667)
Method in brief: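 Readout is presence or absence of touch response in 120 hpf zebrafish larvae, assessed by brightfield observation after continuous static exposure at 28C. Final vehicle was 0.64% (vol/vol) DMSO.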

[13] = read-out: kallikrein-3 (KLK3), KLK3 (gene 354); experiment: LTEA_HepaRG_KLK3: Life Technologies and Expression Analysis (LTEA) Assay for kallikrein-3 (KLK3) using HepaRG (AID 2283652; active = hit-call score of the fitted dose curve at least 0.9, where 1 is the maximum; inactive = score below 0.9); details: mRNA level, 48 h; actives raise or lower the signal
Method in brief: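 KLK3 transcript levels were measured by TaqMan qRT-PCR with normalisation to three housekeeping genes. HepaRG cultures received chemicals for 48 h at up to 100 uM (half-log, 8 points, 0.5% DMSO vehicle), fitted in both directions against DMSO.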

[14] = read-out: solute carrier (SLC22A6), SLC22A6 (gene 9356); experiment: LTEA_HepaRG_SLC22A6: Life Technologies and Expression Analysis (LTEA) Assay for solute carrier (SLC22A6) using HepaRG (AID 2283653; active = hit-call score of the fitted dose curve at least 0.9, where 1 is the maximum; inactive = score below 0.9); details: mRNA level, 48 h; actives raise or lower the signal
Method in brief: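 Differentiated human HepaRG cells were exposed for 48 h in serum-free induction medium to eight concentrations (top 100 uM, half-log steps, 0.5% DMSO), in duplicate. SLC22A6 mRNA was quantified by qRT-PCR, normalised to ACTB, GAPDH and POLR2A, and fitted bidirectionally against DMSO.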

[15] = read-out: solute carrier (SLC10A1), SLC10A1 (gene 6554); experiment: LTEA_HepaRG_SLC10A1: Life Technologies and Expression Analysis (LTEA) Assay for solute carrier (SLC10A1) using HepaRG (AID 2283657; active = hit-call score of the fitted dose curve at least 0.9, where 1 is the maximum; inactive = score below 0.9); details: mRNA level, 48 h; actives raise or lower the signal
Method in brief: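 Cryopreserved HepaRG cells are thawed, plated and cultured 48 h; medium is then switched to serum-free induction medium and chemicals added (8 points, max 100 uM, 0.5% DMSO). After 48 h, RNA is isolated and SLC10A1 quantified by qRT-PCR.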

[16] = read-out: matrix metalloproteinase-1 (MMP1), MMP1 (gene 4312); experiment: LTEA_HepaRG_MMP1: Life Technologies and Expression Analysis (LTEA) Assay for matrix metalloproteinase-1 (MMP1) using HepaRG (AID 2283658; active = hit-call score of the fitted dose curve at least 0.9, where 1 is the maximum; inactive = score below 0.9); details: mRNA level, 48 h; actives raise or lower the signal
Method in brief: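 Differentiated HepaRG cells, plated 48 h then switched to serum-free induction medium, were exposed in duplicate for 48 h to eight half-log concentrations up to 100 uM in 0.5% DMSO; MMP1 mRNA measured by qRT-PCR, normalized to ACTB, GAPDH, POLR2A.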

[17] = read-out: Cytochrome P450 (CYP24A1_1), CYP24A1 (gene 1591); experiment: LTEA_HepaRG_CYP24A1_1: Life Technologies and Expression Analysis (LTEA) Assay for Cytochrome P450 (CYP24A1_1) using HepaRG (AID 2283671; active = hit-call score of the fitted dose curve at least 0.9, where 1 is the maximum; inactive = score below 0.9); details: mRNA level, 48 h; actives raise or lower the signal
Method in brief: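 Cultures of human HepaRG were treated in duplicate for 48 h (0.5% DMSO vehicle, highest dose 100 uM). CYP24A1 mRNA by qRT-PCR, normalized to ACTB, GAPDH, POLR2A.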

[18] = ArunA_CellTiter_hNC: Viability Assessment in the ArunA Biomedical's Oris Neural Crest (hNC) Cell Migration Assay (AID 2283752)
Method in brief: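 After a 72 h chemical exposure, viability of hNC cells is read with CellTiter Aqueous One and fitted as signal loss relative to DMSO. Cells were seeded at 60,000/well on Matrigel and cultured 16 h at 37 C beforehand.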

[19] = tested on: Thyroperoxidase (TPO), gene 445522; experiment: CCTE_Simmons_GUA_TPO: CCTE's Guaiacol Assay for Thyroperoxidase (TPO) Inhibition, Simmons Lab (AID 2283750)
Method in brief: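 Porcine thyroid microsomes (25 ug) in 200mM potassium phosphate, preincubated 30 s at 37C with compound (8 concentrations, 5 nM–87.5 uM) and 35mM guaiacol; 1mM H2O2 starts reaction. Absorbance change at 450nm over first 80 s; loss of signal versus DMSO, three replicates.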

[20] = ArunA_CellTiter_hNP: Viability Assessment in the ArunA Biomedical's Oris Neural Crest (hNC) Cell Migration Assay (AID 2283753)
Method in brief: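 Viability read with CellTiter 96 Aqueous One after 72 h chemical exposure of human hNP1 neuroprogenitors, which were plated on Matrigel in LIF/bFGF medium 16 h beforehand. Endpoint fitted in positive direction relative to DMSO.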

Measured: AC50

Nc1ccc2ccccc2c1
inactive: [1] | [2] | [3] | [5] | [7] | [8] | [9]
active: [4] 0.34 µM | [6] 42.1 µM | [10] 23.9 µM | [11] 36.8 µM

CCC1(c2ccccc2)C(=O)N=C(O)NC1=O (stereo not drawn)
active: [7] 0.0967 µM
inactive: [1] | [2] | [3] | [4] | [5] | [12] | [8] | [9] | [11]

CC(C)(C)OOC(C)(C)C
inactive: [1] | [13] | [14] | [2] | [3] | [15] | [16] | [17] | [11]

CCOP(=S)(Oc1ccc([N+](=O)[O-])cc1)c1ccccc1 (stereo not drawn)
active: [4] 10.2 µM | [6] 1.19 µM
inactive: [1] | [2] | [3] | [5] | [12] | [10] | [11]

Cc1ccc(N)cc1N
inactive: [1] | [2] | [3] | [5] | [12] | [8] | [10] | [18]
active: [4] 9.92 µM | [7] 89.7 µM | [9] 65.8 µM | [11] 0.00921 µM

O=C(O)C1C(C(=O)O)C2(Cl)C(Cl)=C(Cl)C1(Cl)C2(Cl)Cl (stereo not drawn)
inactive: [1] | [2] | [3] | [12] | [7] | [8] | [11] | [18]

CCN(CC)c1ccccc1
inactive: [1] | [2] | [3] | [12] | [11]

[N-]=[N+]=[N-]
inactive: [1] | [3] | [5] | [12] | [6] | [11]
active: [19] 26.5 µM

CC(C)Nc1ccc(Nc2ccccc2)cc1
inactive: [10]

Nc1ccc(Cl)cc1
inactive: [1] | [3] | [5] | [10] | [11]
active: [4] 0.315 µM

CCCCc1ccc(O)cc1
active: [4] 0.51 µM | [5] 53.6 µM
inactive: [10]

Oc1ccc(I)cc1
inactive: [10]

CCOP(=S)(OCC)SCS(=O)(=O)CC
inactive: [10]

CCCCN(CCCC)N=O
inactive: [2] | [12] | [11]

CCOC(=O)c1ccccc1N
inactive: [10]

CCCCc1ccccc1
inactive: [1] | [2] | [12] | [11]

ClC(Cl)(Cl)c1ccccc1
inactive: [1] | [11]

CCOP(=S)(OCC)SCn1nnc2ccccc2c1=O
inactive: [10]

O=S(=O)(c1ccc(O)cc1)c1ccc(O)cc1
inactive: [10]
active: [4] 32 µM

CCCCC(CC)COP(=O)(Oc1ccccc1)Oc1ccccc1 (stereo not drawn)
inactive: [7] | [8] | [9] | [18] | [20]

c1cc2c3c(cccc3c1)CC2
inactive: [1] | [3] | [12] | [11]

O=c1ssc(Cl)c1Cl
active: [4] 24.5 µM | [5] 53.8 µM

CCOP(=S)(NC(C)C)Oc1ccccc1C(=O)OC(C)C (stereo not drawn)
inactive: [10]

ClC1=C(Cl)C2(Cl)C3C(Cl)C(Cl)CC3C1(Cl)C2(Cl)Cl (stereo not drawn)
inactive: [12] | [11]
active: [6] 9.16 µM

O=S1(=O)OCC2C(CO1)C1(Cl)C(Cl)=C(Cl)C2(Cl)C1(Cl)Cl (stereo not drawn)
inactive: [10]
active: [4] 2.41 µM | [5] 28.5 µM

CO/N=C(/C(=O)OC)c1ccccc1COc1ccccc1C
active: [10] 5.04 µM

ClC(Cl)=C(c1ccc(Cl)cc1)c1ccccc1Cl
inactive: [10]

CC(=O)c1ccc(-c2ccccc2)cc1
inactive: [10]

CCCN(CCC)c1c([N+](=O)[O-])cc(C(C)C)cc1[N+](=O)[O-]
inactive: [2] | [3] | [12] | [11]
active: [6] 16.2 µM

O=P(Oc1ccccc1)(Oc1ccccc1)Oc1ccccc1
inactive: [2] | [3] | [12] | [7] | [8] | [10] | [11] | [18] | [20]
active: [6] 6.17 µM

c1ccc2c(c1)Nc1ccccc1S2
active: [4] 15 µM | [5] 9.57 µM | [6] 14.2 µM | [19] 100 µM
inactive: [1] | [3] | [12] | [7] | [8] | [9] | [10] | [11]

OCC1CO1 (stereo not drawn)
inactive: [1] | [2] | [12] | [11]

COP(N)(=S)OC
inactive: [10]

CCCCN(CC)C(=O)SCCC
active: [4] 6.35 µM | [5] 73.1 µM

c1nc[nH]n1
inactive: [1] | [3] | [12] | [11]

N#Cc1c(-c2ccc(Cl)cc2)[nH]c(C(F)(F)F)c1Br
active: [10] 0.289 µM

Nc1ccc([N+](=O)[O-])cc1Cl
inactive: [10]

CCCCOCCOP(=O)(OCCOCCCC)OCCOCCCC
inactive: [10]
